Screening results from PubChem.
MBD2 inh – inhibitors of human MBD2 binding to methylated oligonucleotide; AID 686964; inhibition, % at 4.4 µM; Q9UBB5; TR-FRET; 0.31% of 370,000 active; in the data active means inhibition above about 13%
Target sequence (Q9UBB5 whole entry, looked up): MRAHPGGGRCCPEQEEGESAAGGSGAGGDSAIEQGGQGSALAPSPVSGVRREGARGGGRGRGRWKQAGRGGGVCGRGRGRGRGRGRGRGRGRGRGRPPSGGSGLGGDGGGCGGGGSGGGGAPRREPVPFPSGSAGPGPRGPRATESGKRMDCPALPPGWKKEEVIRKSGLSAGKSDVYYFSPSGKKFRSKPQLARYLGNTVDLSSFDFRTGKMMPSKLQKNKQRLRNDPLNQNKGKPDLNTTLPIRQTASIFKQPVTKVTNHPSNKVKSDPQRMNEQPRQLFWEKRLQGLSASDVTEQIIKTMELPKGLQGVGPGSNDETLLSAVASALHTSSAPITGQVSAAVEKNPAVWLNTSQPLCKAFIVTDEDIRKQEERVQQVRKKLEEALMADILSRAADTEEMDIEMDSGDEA
PG9 Ab binder – small molecules binding HIV-1 gp120 antibody PG9. inhibition, % at 6.7 µM. 0.43% of 360,000 active. AID 624416. TR-FRET gp120-PG9 antibody binding; in the data active means inhibition above about 8.5%
DNMT1 inh – inhibitors of human DNMT1. inhibition (reported as % activation of signal), % at 10 µM. 0.83% of 360,000 active. AID 588458. DNMT1 molecular beacon, Hinp1I cleavage, fluorescence. P26358; in the data active means inhibition above about 50%
UHRF1 binding – UHRF1 methyl-DNA binding inhibition | UHRF1 binding to methylated oligo, TR-FRET | inhibition, % at 4.4 µM | AID 687016 | Q96T88 | 0.75% of 370,000 active; in the data active means inhibition above about 21%;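 further: UHRF1 SRA domain binding a hemimethylated CpG hairpin DNA probe; 0% = median of test compound wells and 100% = reference inhibitor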
rCAG binder – binds r(CAG) RNA repeats; r(CAG) RNA repeat, TO-PRO-1 dye displacement fluorescence; inhibition, % at 3 µM; 1.3% of 370,000 active; AID 651821;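 active means inhibition above the plate cutoff, the mean of all test compounds on that plate plus 3 SD, cut at about 35% in these data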;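 further: 0% = DMSO alone and 100% = 100 µM mitoxantrone as full dye displacement; higher means more dye released from RNA so lower well fluorescence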
LEDGF integ inh – blocks HIV-1 LEDGF/p75-dependent DNA integration; TR-FRET IN-LEDGF/p75 DNA integration, Eu/Cy5; inhibition, % at 3.7 µM; 0.64% of 370,000 active; AID 743269;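 active means inhibition above the screen-wide mean plus 3 SD, cut at about 13% in these data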;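 further: signal is the Cy5 over europium emission ratio at 671 and 618 nm; 0% = plate median of compound wells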
DNMT1 inh conf – DNMT1 inhibition confirmation, single concentration. shares compounds with DNMT1 inh. DNMT1 molecular beacon HinP1I cleavage, fluorescence. inhibition, % at 10 µM. 8% of 2,300 active. AID 602385;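 active means average inhibition of at least 30% in the single-concentration confirmation test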
DNMT1 interf – shows spectral interference in the DNMT1 beacon assay; shares compounds with DNMT1 inh; DNMT1 molecular beacon spectral interference counterscreen, fluorescence 485/520; activation (fluorescence interference), % at 10 µM; 1% of 2,300 active;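 active means activation of at least 30% at 10 µM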;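 further: DNMT1 catalytic domain with a HinP1I cleavage step and a FAM/dabcyl DNA beacon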
Active calls of the source: *. Rows were chosen to be rich in hits. Some 3.5% of all compounds tested hit in one or more screens of this group.

For CC12CCC3c4ccc(O)c([N+](=O)[O-])c4CCC3C1CCC2=O (stereo not given) the results were MBD2 inh -1, PG9 Ab binder -3, DNMT1 inh 78*, UHRF1 binding -1, rCAG binder 3, LEDGF integ inh 1, DNMT1 inh conf 7 and DNMT1 interf 6.
`COc1ccc(S(=O)(=O)NCc2cccnc2)cc1OC` gave MBD2 inh 4, PG9 Ab binder 0, DNMT1 inh 56*, UHRF1 binding 4, rCAG binder -2, LEDGF integ inh -1, DNMT1 inh conf 1 and DNMT1 interf 1.
Cc1cccc(Nc2nnc(SC/C(O)=C(\C#N)c3nc4ccccc4[nH]3)s2)c1 was read as MBD2 inh -5, PG9 Ab binder 0, DNMT1 inh -18, UHRF1 binding -7, rCAG binder 21 and LEDGF integ inh -2.
CN1CCN(C(=O)c2cnn(-c3ccccc3)c2NC(=O)c2ccccc2Cl)CC1 was read as MBD2 inh -2, PG9 Ab binder -3, DNMT1 inh -2, UHRF1 binding -1, rCAG binder -3 and LEDGF integ inh -1.
`NC(=O)CC(NC(=O)Cc1ccc(Br)cc1)c1ccc(N2CCCCCCC2)c([N+](=O)[O-])c1` (stereo not given) gave MBD2 inh 3, PG9 Ab binder 0, DNMT1 inh 65*, UHRF1 binding -3, rCAG binder 6, LEDGF integ inh -3, DNMT1 inh conf -1 and DNMT1 interf 2.
For Cc1ccc(S(=O)(=O)N2Cc3ccccc3CC2C(=O)Nc2ccc3c(c2)OCO3)cc1 (stereo not given) the results were MBD2 inh 3, PG9 Ab binder 0, DNMT1 inh 66*, UHRF1 binding -1, rCAG binder 3, LEDGF integ inh -1, DNMT1 inh conf 9 and DNMT1 interf 6.
Screening NC(=O)CC(NC(=O)Cc1ccc(Br)cc1)c1ccc(N2CCC(Cc3ccccc3)CC2)c([N+](=O)[O-])c1 (stereo not given) returned MBD2 inh 4, PG9 Ab binder 1, DNMT1 inh 87*, UHRF1 binding -3, rCAG binder 2, LEDGF integ inh -1, DNMT1 inh conf -7 and DNMT1 interf -5.
For COc1cccc(CN(CC(=O)NCc2ccco2)C(=O)CNS(=O)(=O)c2ccccc2)c1 the results were MBD2 inh -7, PG9 Ab binder -1, DNMT1 inh 57*, UHRF1 binding -2, rCAG binder 2, LEDGF integ inh 1, DNMT1 inh conf 7 and DNMT1 interf 8.
Screening Cc1ccc(/C=C/C(=O)NCc2ccccn2)o1 returned MBD2 inh -2, PG9 Ab binder -1, DNMT1 inh 67*, UHRF1 binding 10, rCAG binder 9, LEDGF integ inh 4, DNMT1 inh conf 6 and DNMT1 interf 1.
Screening Fc1ccc(/C=N/Nc2nn[nH]n2)cc1 returned MBD2 inh 7, PG9 Ab binder -2, DNMT1 inh 0, UHRF1 binding -1, rCAG binder -1 and LEDGF integ inh 3.
For COc1ccc(C(=O)CC(=O)C(=O)NCCc2cccc(C)c2)cc1 the results were MBD2 inh -3, PG9 Ab binder -2, DNMT1 inh 89*, UHRF1 binding 2, rCAG binder 11, LEDGF integ inh 2, DNMT1 inh conf 2 and DNMT1 interf 4.
For O=C(NC1CCCCN(Cc2cccc(Cl)c2)C1=O)c1ccc(-c2ccccc2)cc1 (stereo not given) the results were MBD2 inh -3, UHRF1 binding 1, rCAG binder 4 and LEDGF integ inh -4.
`COc1ccc(N(CC(=O)NC2CCCCC2C)S(=O)(=O)c2c(C)nn(C)c2C)cc1` (stereo not given) gave MBD2 inh -1, PG9 Ab binder 4, DNMT1 inh 0, UHRF1 binding 1, rCAG binder 2 and LEDGF integ inh -1.
